From PubChem BioAssay AID1159580 (chemical genetic matrix, 2015)
Where “and” joins values, the source holds several entries; their conditions need not be identical. Equal values may be shown once. Screen size: about 5,500 compounds; about 2,000 (36%) were called active. Inconclusive results (about 18%) are left out. No stated cut-off is given here; in the data, active means normalized growth mostly below about 0.91 (no sharp cut-off); inconclusive means no clear call, values can overlap the other calls; inactive means mostly above about 0.92. Some of the results follow.

Test: chemical genetic growth profiling, strain panel (AID 1159580);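 further: tested at 20 µM; growth read once vehicle control cultures reached saturation at 30 °C; 1 = growth at the plate median or of vehicle wells; lower values mean less growth of the strain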
Conditions: growth OD

Measured: normalized growth

Cc1cccc(C)c1NC1=NCCCS1
inactive: S. cerevisiae deletion strains, locus YJR075W, strain HOC1, hits give low values 1.03 | S. cerevisiae deletion strains, locus YKL009W, strain mrt4, hits give low values 0.968 | S. cerevisiae deletion strains, locus YKL068W, hits give low values 0.977 | S. cerevisiae deletion strains, locus YKL085W, strain MDH1 (second series), hits give low values 0.976 | S. cerevisiae deletion strains, locus YKL085W, strain MDH1, hits give low values 0.976 | S. cerevisiae deletion strains, locus YKL160W, strain elf1, hits give low values 1 | S. cerevisiae deletion strains, locus YKL190W, strain CNB1, hits give low values 1.01 | S. cerevisiae deletion strains, locus YKR001C, strain vps1, hits give low values 1 | S. cerevisiae deletion strains, locus YKR026C, strain gcn3, hits give low values 1 | S. cerevisiae deletion strains, locus YKR091W, strain srl3, hits give low values 1.01 | S. cerevisiae deletion strains, locus YLL001W, strain dnm1, hits give low values 0.959 | S. cerevisiae deletion strains, locus YLL026W, hits give low values 1 | S. cerevisiae deletion strains, locus YLL041C, strain sdh2, hits give low values 1.02 | S. cerevisiae deletion strains, locus YLR027C, strain aat2, hits give low values 1.01 | S. cerevisiae deletion strains, locus YLR039C, strain RIC1, hits give low values 0.997 | S. cerevisiae deletion strains, locus YLR058C, strain SHM2, hits give low values 0.996 | S. cerevisiae deletion strains, locus YLR102C, strain apc9, hits give low values 0.989 | S. cerevisiae deletion strains, locus YLR113W, strain HOG1, hits give low values 1.04 | S. cerevisiae deletion strains, locus YLR221C, strain rsa3, hits give low values 0.994 | S. cerevisiae deletion strains, locus YLR258W, strain gsy2, hits give low values 0.995 | S. cerevisiae deletion strains, locus YLR262C, strain YPT6 (second series), hits give low values 1.03 | S. cerevisiae deletion strains, locus YLR262C, strain YPT6, hits give low values 0.985 | S. cerevisiae deletion strains, locus YLR268W, strain sec22, hits give low values 0.978 | S. cerevisiae deletion strains, locus YLR320W, strain mms22, hits give low values 0.994 | S. cerevisiae deletion strains, locus YLR330W, strain CHS5, hits give low values 0.991 | S. cerevisiae deletion strains, locus YLR342W, strain FKS1 (second series), hits give low values 0.981 | S. cerevisiae deletion strains, locus YLR342W, strain FKS1, hits give low values 0.998 | S. cerevisiae deletion strains, locus YLR357W, strain rsc2, hits give low values 0.999 | S. cerevisiae deletion strains, locus YLR370C, strain arc18, hits give low values 1.03 | S. cerevisiae deletion strains, locus YLR371W, strain rom2, hits give low values 0.986 | S. cerevisiae deletion strains, locus YLR384C, strain iki3, hits give low values 0.993 | S. cerevisiae deletion strains, locus YLR418C, strain cdc73, hits give low values 0.986 | S. cerevisiae deletion strains, locus YML016C, strain PPZ1, hits give low values 0.998 | S. cerevisiae deletion strains, locus YML032C, strain rad52, hits give low values 0.998 | S. cerevisiae deletion strains, locus YML120C, strain ndi1, hits give low values 1.01 | S. cerevisiae deletion strains, locus YML124C, strain tub3, hits give low values 0.996 | S. cerevisiae deletion strains, locus YMR058W, strain fet3, hits give low values 1.02 | S. cerevisiae deletion strains, locus YMR078C, strain ctf18, hits give low values 0.98 | S. cerevisiae deletion strains, locus YMR125W, strain sto1, hits give low values 0.986 | S. cerevisiae deletion strains, locus YMR129W, hits give low values 1 | S. cerevisiae deletion strains, locus YMR205C, strain PFK2, hits give low values 1.01 | S. cerevisiae deletion strains, locus YMR223W, strain ubp8, hits give low values 0.969 | S. cerevisiae deletion strains, locus YMR231W, strain pep5, hits give low values 1 | S. cerevisiae deletion strains, locus YMR307W, strain GAS1, hits give low values 0.988 and 1 | S. cerevisiae deletion strains, locus YNL067W, strain RPL9B, hits give low values 1.04 | S. cerevisiae deletion strains, locus YNL071W, strain lat1, hits give low values 1.01 | S. cerevisiae deletion strains, locus YNL128W, strain TEP1, hits give low values 0.991 | S. cerevisiae deletion strains, locus YNL153C, strain GIM3, hits give low values 1.06 and 0.996 | S. cerevisiae deletion strains, locus YNL175C, strain NOP13, hits give low values 0.988 | S. cerevisiae deletion strains, locus YNL183C, strain NPR1, hits give low values 0.96 | S. cerevisiae deletion strains, locus YNL197C, strain WHI3, hits give low values 1.01 | S. cerevisiae deletion strains, locus YNL209W, strain ssb2, hits give low values 1.01 | S. cerevisiae deletion strains, locus YNL224C, strain SQS1, hits give low values 1 | S. cerevisiae deletion strains, locus YNL233W, strain BNI4, hits give low values 1.04 | S. cerevisiae deletion strains, locus YNL248C, strain rpa49, hits give low values 0.997 | S. cerevisiae deletion strains, locus YNL250W, strain rad50, hits give low values 0.926 | S. cerevisiae deletion strains, locus YNL271C, strain bni1, hits give low values 0.985 | S. cerevisiae deletion strains, locus YNL298W, strain CLA4, hits give low values 0.98 | S. cerevisiae deletion strains, locus YNL307C, strain MCK1, hits give low values 0.983 | S. cerevisiae deletion strains, locus YNL322C, strain KRE1 (second series), hits give low values 1.01 | S. cerevisiae deletion strains, locus YNL322C, strain KRE1, hits give low values 1.01 | S. cerevisiae deletion strains, locus YNR049C, strain mso1, hits give low values 0.999 | S. cerevisiae deletion strains, locus YNR052C, strain pop2, hits give low values 0.974 | S. cerevisiae deletion strains, locus YOL006C, strain TOP1, hits give low values 1.08 | S. cerevisiae deletion strains, locus YOL012C, strain htz1 1.34 | S. cerevisiae deletion strains, locus YOL147C, strain pex11, hits give low values 0.984 | S. cerevisiae deletion strains, locus YOR001W, strain rrp6, hits give low values 1.02 | S. cerevisiae deletion strains, locus YOR061W, strain CKA2, hits give low values 1 | S. cerevisiae deletion strains, locus YOR069W, strain VPS5, hits give low values 0.99 | S. cerevisiae deletion strains, locus YOR070C, strain gyp1, hits give low values 1.01 | S. cerevisiae deletion strains, locus YOR080W, strain dia2, hits give low values 0.999 | S. cerevisiae deletion strains, locus YOR083W, strain WHI5 (second series), hits give low values 0.998 | S. cerevisiae deletion strains, locus YOR083W, strain WHI5, hits give low values 1 | S. cerevisiae deletion strains, locus YOR106W, strain vam3, hits give low values 1.04 | S. cerevisiae deletion strains, locus YOR136W, strain idh2, hits give low values 0.995 | S. cerevisiae deletion strains, locus YOR144C, strain elg1, hits give low values 0.994 | S. cerevisiae deletion strains, locus YOR184W, strain ser1, hits give low values 0.976 | S. cerevisiae deletion strains, locus YOR231W, strain MKK1, hits give low values 1.02 | S. cerevisiae deletion strains, locus YOR265W, strain rbl2, hits give low values 1.01 | S. cerevisiae deletion strains, locus YOR270C, strain vph1, hits give low values 1.03 | S. cerevisiae deletion strains, locus YOR290C, strain snf2, hits give low values 1.01 | S. cerevisiae deletion strains, locus YOR316C, strain cot1, hits give low values 0.99 | S. cerevisiae deletion strains, locus YPL051W, strain arl3, hits give low values 0.999 | S. cerevisiae deletion strains, locus YPL055C, strain LGE1, hits give low values 1.1 | S. cerevisiae deletion strains, locus YPL078C, strain atp4, hits give low values 1.02 | S. cerevisiae deletion strains, locus YPL106C, strain sse1, hits give low values 1.01 | S. cerevisiae deletion strains, locus YPL240C, strain hsp82, hits give low values 0.999 | S. cerevisiae deletion strains, locus YPL241C, strain CIN2, hits give low values 1.01 | S. cerevisiae deletion strains, locus YPL256C, strain CLN2, hits give low values 1.04 | S. cerevisiae deletion strains, locus YPR119W, strain clb2, hits give low values 0.985 | S. cerevisiae deletion strains, locus YPR141C, strain kar3, hits give low values 0.982 | S. cerevisiae deletion strains, locus YPR163C, strain tif3, hits give low values 0.979 | S. cerevisiae deletion strains, locus YPR167C, strain met16, hits give low values 0.992 | S. cerevisiae deletion strains, strain wtn01, hits give low values 0.973 | S. cerevisiae strains, strain wild type, hits give low values 1
